PubChem BioAssay AID1903 (Southern Research Specialized Biocontainment Screening …, 2009)
Several values for one entry are separate records, joined by “and”; a condition that tells them apart may be missing. Identical values can stand only once. About 1,200 (0.39%) of roughly 310,000 compounds were called active. How the calls were made is not given here. Only a sample is shown. Potency and affinity values are given separately.

Each molecule was assayed against Large T antigen (Simian virus 40) (UniProt P03070) (assay: TAg ATPase/helicase activity blockers – biochemical (AID 1903)). Conditions: SV40 large T antigen ATPase/helicase inhibition assay; at 20 µM; hits give high values.
Large T antigen (Simian virus 40), sequence (P03070 whole entry, looked up): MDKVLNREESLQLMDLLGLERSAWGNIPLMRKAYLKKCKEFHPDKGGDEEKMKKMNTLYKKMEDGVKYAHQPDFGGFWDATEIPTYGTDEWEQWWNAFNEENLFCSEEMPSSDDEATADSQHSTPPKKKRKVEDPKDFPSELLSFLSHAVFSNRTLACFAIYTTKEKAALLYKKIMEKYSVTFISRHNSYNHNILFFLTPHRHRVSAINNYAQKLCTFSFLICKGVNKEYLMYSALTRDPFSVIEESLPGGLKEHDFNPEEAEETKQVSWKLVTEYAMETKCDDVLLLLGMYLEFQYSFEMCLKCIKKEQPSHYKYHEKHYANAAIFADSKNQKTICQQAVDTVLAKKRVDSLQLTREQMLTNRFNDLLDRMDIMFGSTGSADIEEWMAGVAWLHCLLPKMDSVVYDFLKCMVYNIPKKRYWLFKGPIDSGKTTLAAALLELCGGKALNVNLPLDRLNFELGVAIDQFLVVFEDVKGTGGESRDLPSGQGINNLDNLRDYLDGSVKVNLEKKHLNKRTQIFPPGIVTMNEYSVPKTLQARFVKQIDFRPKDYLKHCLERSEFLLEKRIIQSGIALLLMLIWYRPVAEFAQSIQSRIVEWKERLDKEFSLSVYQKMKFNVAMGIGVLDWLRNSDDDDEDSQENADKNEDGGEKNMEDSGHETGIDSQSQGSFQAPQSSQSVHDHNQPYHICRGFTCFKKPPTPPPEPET

inhibition, inactive:
CCc1c(C)nc(N)nc1Cl 10.9%, CCOC(=O)C(Sc1cc(C)nc(N)n1)C(C)=O (configuration not stated) 7.31%, O=C1C=C(Nc2cccc(O)c2)CC(c2ccco2)C1 (configuration not stated) 6.63%, O=C1C=C(Nc2ccc(Cl)cc2)CC(c2ccco2)C1 (configuration not stated) 24.2%, COc1ccccc1-c1ocnc1C(=O)N1CCN(S(=O)(=O)c2ccc(NC(C)=O)cc2)CC1 4.74%, CCOC(=O)c1c(C)nc2ccccc2c1-c1ccccc1 5.96%, O=C(/C=C/Nc1ccccc1)c1ccccc1 10.3%, COc1ccc(N/C=C/C(=O)C(F)(F)F)cc1 9.63%, CN(C)c1ccc(N/C=C/C(=O)c2ccc(F)cc2)cc1 18.2%, CN(C)c1ccc(N/C=C/C(=O)C(C)(C)C)cc1 27.8%, Cc1ccc(-c2nn(-c3ccccc3)cc2C(N)=O)o1 1%, COc1ccc(CN2CCN(C(=O)CCC(=O)Nc3nnc(C(F)(F)F)s3)CC2)cc1F 25.2%, CCn1c(C)nc2cc(C(=O)N/N=C(\C)c3ccc(N4CCOCC4)cc3)ccc21 9.23%, Oc1c(CN2CCCC(C(F)(F)F)C2)cc(Cl)c2ccccc12 (configuration not stated) 6.33%, O=C1[C@H]2CCCC[C@H]2C(=O)N1CCCCN1CCN(c2nsc3ccccc23)CC1 11.2%, COc1ccc(CN2C(=O)CSCC2=O)cc1OC 23.5%, CC1CCCN(S(=O)(=O)c2cnc[nH]2)C1 (configuration not stated) 16.4%, Cc1ccc(S(=O)(=O)Cc2ccc([N+](=O)[O-])cc2)cc1 12.8%, CC(=O)c1ccc([N+](=O)[O-])c(CS(=O)(=O)c2ccc(Cl)cc2)c1 2.52%, C=CCNc1nc(-c2cc3ccccc3o2)cs1 16.7%, COc1ccc([C@@H]2CC=C(C(=O)O)[C@H](c3cccc(Cl)c3)N2S(=O)(=O)c2ccccc2C)cc1 20.5%, COc1cc(-c2cc(=O)c3c(O)cc(O)cc3o2)ccc1O 11.8%, COc1ccc(-c2cc(=O)c3ccccc3o2)cc1 4.04%, COc1cc(-c2cc(=O)c3c(O)c(OC)c(OC)c(OC)c3o2)cc(OC)c1OC 1.45%, COc1ccc(-c2cc(=O)c3c(OC)c(OC)c(OC)c(OC)c3o2)cc1OC 8.13% and 2.63% and 16.4%, Nc1nnc(-c2cccc([N+](=O)[O-])c2)o1 -0.81%, CCCCCCn1cc(C(=O)OCC)c(=O)c2cc(F)c(F)cc21 20.5%, CCC(C)C(NC(=O)C(N)CC(C)C)C(=O)NC(CCC(=O)OCc1ccccc1)C(N)=O (configuration not stated) -6.23%, COC(=O)c1cc(NCc2cccs2)ccc1N1CCOCC1 36.1%, O=C(O)c1cc(NCc2cccs2)ccc1N1CCOCC1 16.1%, O=C(O)c1ccc(NCc2cccs2)cc1 5.7%, CC(=O)Nc1ccc(NCc2cccs2)cc1 15.1%, O=C(COC(=O)COc1ccccc1[N+](=O)[O-])Nc1ccc(S(=O)(=O)N2CCCCC2)cc1 9.97%, CC(=O)Nc1ccc(NC(=O)CSc2nnc(NC(=O)c3cccc(F)c3)s2)cc1 7.35%, COc1ccc(CC2(CO)COc3ccccc3C2=O)cc1 (configuration not stated) 18%, CCn1c(SCC(=O)Nc2cc(OC)ccc2OC)nnc1C1CCCCC1 5.72%, CN(C)C(=O)COC(=O)c1cc(Cl)cc(Cl)c1N 7.1%, CCOC(=O)C1=C(CCc2ccccc2)NC(=O)NC1c1ccc(C#N)cc1 (configuration not stated) 13.1%, O=C(Nc1ccc(N2CCOCC2)cc1)C1CCN(S(=O)(=O)c2ccccc2F)CC1 13.6%, O=C1C(Cl)=C(N2CCOCC2)C(=O)N1c1ccccc1F 11.2%, O=C1C(Cc2ccccc2)Nc2ncnc(N3CCOCC3)c2N1Cc1ccc(Cl)cc1 (configuration not stated) 9.83%, COc1ccc(N=c2sc3ccccc3n2C)cc1 7.43%, Cn1c(=Nc2ccccc2)sc2ccccc21 -5.34%, CC1CCCCN1c1ncnc2ccccc12 (configuration not stated) 0.555%, CC(C)OC(=O)Cc1nc2sc(-c3ccccc3)cc2c(=O)[nH]1 6.88%, CNCc1ccccc1Sc1cccc(O)c1 25.7%, CNCc1ccccc1Sc1ccc(O)c(O)c1 -1%, CN(C)Cc1ccccc1Sc1ccc(Br)cc1 9.88%, CCN(CC)Cc1ccccc1Sc1ccccc1 16.5%, CCC(C)C(NC(=O)c1ccc(Cl)cc1)C(=O)Nc1cccnc1 (configuration not stated) -3.25%, CCOC(=O)c1c(NC(=O)CSc2nnnn2C)sc(CC)c1C 4.57%, O=C(N/C(=C/c1cccs1)C(=O)N1CCOCC1)c1ccccc1 6.38%, Cc1ccc(Nc2nc(N3CCOCC3)c3ccccc3n2)cc1 6.59%, COc1ccc(Nc2nc(N3CCCCC3)c3ccccc3n2)cc1 8.24%, CN1CCN(c2nc(-c3ccccc3O)nc3ccccc23)CC1 3.42%, COc1ccc(Nc2nc(N3CCCC3)c3ccccc3n2)cc1 17.3%, COc1ccc(OC)c(NC(=O)CSc2ccc(-c3ccco3)nn2)c1 11.7%, CC(C)(C)OC(=O)[C@H](Cc1ccccc1)NC(=O)c1nc[nH]c1C(=O)N1CCN(c2ccccc2)CC1 10.9%, Cc1cc(C(=O)NNC(=S)NCc2ccco2)n(C)n1 -6.03%, CC(=O)OCCCNc1cc(Sc2nc3ccccc3s2)c2nonc2c1[N+](=O)[O-] 22%, CCC(=O)OCCNc1cc(Sc2nc3ccccc3s2)c2nonc2c1[N+](=O)[O-] 10.9%, CC(C)C(=O)N1CCC(Cc2ccccc2)CC1 12.3%, O=C1C=CC(=O)N1c1ccc(I)cc1Cl 8.61%, COc1cc(Cl)c(S(=O)(=O)N2CCCC2)cc1Cl 17.9%, CNC(=O)COC(=O)c1nc(-n2nc(C)cc2C)ccc1Cl 1.24%, COc1ccc(C(=O)Nc2nccs2)cc1 4.19%, O=c1[nH]c(/C=C\c2ccc(O)c(Cl)c2)nc(O)c1[N+](=O)[O-] 22.7%, COc1ccc(/C=C\c2nc(O)c([N+](=O)[O-])c(=O)[nH]2)cc1O 5.95%, Cc1csc(Sc2ccc(S(=O)(=O)N3CCCC3)cn2)n1 10.9%, O=C(O)c1cc(-c2cccs2)nc2ccc(Br)cc12 15.7%, NC(=O)c1nsc(C(=O)N(c2ccc(F)cc2)C(C(=O)NCC2CCCO2)c2ccc3ncccc3c2)c1N (configuration not stated) -0.08%, O=C(NC1CCSc2ccccc21)c1ccc(Cl)c(S(=O)(=O)N2CCOCC2)c1 (configuration not stated) 9.03%, NS(=O)(=O)c1cccc(C(=O)NC2CCSc3ccccc32)c1 (configuration not stated) -2.32%, COC(=O)C1=C(C)NC(=S)N(C(C)=O)C1c1ccc(OC)c(OC)c1 (configuration not stated) 9.87%, COC(=O)Cc1c(C)c2ccc(OCC(=O)c3ccc(OC)c(OC)c3)cc2oc1=O 14.4%, Cc1csc(NC(=O)CS(=O)(=O)Cc2ccccc2)n1 0.95%, COc1cccc(NC(=O)c2cc([N+](=O)[O-])ccc2NC(=O)CNCC2CCCO2)c1 (configuration not stated) 3.88%, Cc1cc(SCC(=O)c2ccc(O)c(O)c2)nc2ccccc12 35.4%, Cn1c(SCC(=O)c2ccc(O)c(O)c2)nnc1-c1ccccc1 27.2%, Cc1cc(C)nc(SCC(=O)c2ccc(O)c(O)c2)n1 35.3%, Cc1cc(SCC(=O)c2ccc(O)c(O)c2)n2nc(C)c(-c3ccccc3)c2n1 31.3%, O=C(CSc1nc2ccccc2n1CCc1ccccc1)N1CCOCC1 11.6%, O=C(CSc1nc2ccccc2n1CCc1ccccc1)NC1CC1 5.51%, Cc1cc(-c2nnc(CCC(=O)N(C)C(C)c3cccs3)o2)no1 (configuration not stated) 22%, CCC(C)N(C(=O)COC(=O)COc1c(C)cc(C)cc1C)C1CCS(=O)(=O)C1 (configuration not stated) 7.34%, COCC1CCN(C(=O)c2ccc3oc(Cc4ccc(Cl)cc4)nc3c2)C1 (configuration not stated) 11.1%, Cc1sc2ncnc(Sc3ccccc3C(=O)Nc3ccc(C#N)cc3)c2c1C 9.82%, Cc1nn(-c2ccccc2)c(Cl)c1/C=N\NC(=O)c1cncc(Br)c1 22%, CC(=O)c1ccc(N2C(=O)NC3(CCCCC3)C2=O)cc1 3.35%, COc1cccc(-c2nc(CS(=O)(=O)CC(=O)Nc3cc(C)ccc3C)c(C)o2)c1 15.6% and 1.41%, Cc1nc(Cl)cc(N/N=C/c2ccc(O)cc2O)n1 24.5%, COc1ccc(/C=N/Nc2cc(C)nc(NS(=O)(=O)c3ccc(C)cc3)n2)cc1 11.9%, COc1cccc(/C=N/Nc2cc(Cl)nc(C)n2)c1O 21%, CCN(CC)S(=O)(=O)c1ccc(N/N=C/c2ccc(O)cc2O)nc1 21.6%, Cc1cc(N/N=C/c2ccc(O)cc2)nc(NS(=O)(=O)c2ccccc2)n1 10.1%, CCN(CC)S(=O)(=O)c1ccc(N/N=C/c2cccnc2)nc1 9.01%, COc1ccccc1C(=O)N/C(=C/c1cccc([N+](=O)[O-])c1)C(=O)Nc1cccc(C(=O)O)c1 -0.39%
